This passage reports Potency and outcome results from PubChem BioAssay (Tox21).

Experiment [1] is described as follows: qHTS assay to identify small molecule agonists of the vitamin D receptor (VDR) signaling pathway - cell viability counter screen (AID 743224). Note: nearly all actives have a fitted effect of over 50% in size. Note: potency is the fitted concentration of half-maximal effect. An outline of the steps:
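Plated VDR-bla cells (4 h, 37C) received compound, incubated 16 h, then LiveBLAzer substrate 2 h RT; CellTiter-Glo added afterwards, luminescence read at 30 min.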
A general note: Quantitative high-throughput screening tests each substance at several concentrations.

A short description of experiment [2]: qHTS assay to identify small molecule antagonists of the vitamin D receptor (VDR) signaling pathway - cell viability counter screen (AID 743225). Note: nearly all actives have a fitted effect of over 50% in size. Note: potency is the fitted concentration of half-maximal effect. A digest of the protocol:
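Cytotoxicity toward the VDR-bla HEK 293T line was scored by ATP-based CellTiter-Glo luminescence, read in the wells already used for the beta-lactamase readout after 16 h compound treatment under 3 nM 1-alpha,25-dihydroxyvitamin D3 stimulation.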

Experiment [3] is described as follows: qHTS assay to identify small molecule agonists of the endoplasmic reticulum stress response signaling pathway (AID 1159516; active = well fitted activation curve with a large enough effect in the signal ratio in the repeat runs, not every such curve was filed as active; the % refers to the signal ratio). An outline of the steps:
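An ESRE-bla HeLa cell assay: compounds were pin-transferred from DMSO onto overnight-plated cells and left 5 hr at 37 C. Substrate was then loaded for 2 hr at room temperature before reading fluorescence at 460 nm and 530 nm.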

Experiment [4] can be described thus: qHTS assay to identify small molecule agonists of the endoplasmic reticulum stress response signaling pathway - cell viability counter screen (AID 1159517; calls by dose curve; note: nearly all actives have a fitted effect of over 50% in size; note: potency is the fitted concentration of half-maximal effect). An outline of the steps: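 Cells, HeLa ESRE-bla; density, 1,500/well; dosing, 5 hr at 37 C, 5% CO2; readout, CellTiter-Glo luminescence after 30 min RT.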
Experiment [5] is described as follows: qHTS assay to identify small molecule antagonists of the retinoid-related orphan receptor gamma (ROR-gamma) signaling pathway - cell viability counter screen (AID 1159520). Note: nearly all actives have a fitted effect of over 50% in size. An outline of the steps: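 Cytotoxicity was read from cellular ATP (CellTiter-Glo luminescence) after 16 hr at 37 C with 1 uM doxycycline induction. The inducer was added 2 hr after compound transfer to Tet-on ROR gamma CHO cells.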

Experiment [6] can be described thus: qHTS assay to identify small molecule agonists of the RXR signaling pathway - cell viability counter screen (AID 1159529). Note: nearly all actives have a fitted effect of over 50% in size. Note: potency is the fitted concentration of half-maximal effect. A digest of the protocol: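 Tox21 10K compounds were tested for cytotoxicity against GeneBLAzer RXR-alpha HEK 293T cells grown in 2% charcoal-stripped FBS. Exposure lasted 16 hr at 37 C, 5% CO2; viability read by CellTiter-Glo luminescence.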

The nature of experiment [7]: qHTS assay to identify small molecule antagonists of the retinoic acid receptor (RAR) signaling pathway (AID 1159552; note: nearly all actives have a fitted effect of over 50% in size; note: potency is the fitted concentration of half-maximal effect). An outline of the steps: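 Overnight-plated C3RL4 reporter cells get compound, then retinol to 1 uM final; plates sit 6 hr at 37 C, 5% CO2. A luciferase reagent is added and light output recorded after 30 min at room temperature.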
Experiment [8] in a line: qHTS assay to identify small molecule agonists of the retinoic acid receptor (RAR) signaling pathway (AID 1159553). Note: potency is the fitted concentration of half-maximal effect. A digest of the protocol:
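Reporter readout comes from luciferase under RARE control in C3RL4 cells; compound exposure lasts 6 hr at 37 C in 5% CO2, and luminescence is recorded following a 30 min room-temperature incubation with reagent.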

The target of experiment [9] is Nuclear receptor ROR-gamma (Homo sapiens) (UniProt P51449). Nature of the experiment: qHTS assay to identify small molecule antagonists of the retinoid-related orphan receptor gamma (ROR-gamma) signaling pathway (AID 1159521; note: nearly all actives have a fitted effect of over 50% in size; note: potency is the fitted concentration of half-maximal effect). A digest of the protocol:
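Readout: ONE-Glo luciferase luminescence, 30 min at room temperature. System: Tet-on RORγ CHO, RORE-LUC. Sequence: compound 2 h, doxycycline 1 uM final, 16 h at 37 C.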

A short description of experiment [10]: qHTS assay to identify small molecule agonists of the AP-1 signaling pathway - cell viability counter screen (AID 1159525; calls by dose curve; note: nearly all actives have a fitted effect of over 55% in size; note: potency is the fitted concentration of half-maximal effect). An outline of the steps:
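Luminescent ATP readout (Cell Titer Glo, 30 min RT), normalised to DMSO and tetra n-octyl ammonium bromide controls. Cells were ME-180 AP-1-bla in 0.5% dialyzed FBS Opti-MEM, with a 5 h, 37 °C compound exposure.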

Experiment [11] in a line: qHTS assay to identify small molecule antagonists of the retinoid acid receptor (RAR) signaling pathway - cell viability counter screen (AID 1159551). Note: nearly all actives have a fitted effect of over 35% in size. A digest of the protocol:
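Retinol-stimulated (1 uM final) C3RL4 cells, compound 6 h, 37 C; readout CellTiter-Glo luminescence (ATP) after 30 min RT incubation.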

Experiment [12] can be described thus: qHTS assay to identify small molecule agonists of the AP-1 signaling pathway (AID 1159526; calls by dose curve).
Experiment [13] has as its target Retinoic acid receptor RXR-alpha (Homo sapiens) (UniProt P19793). Kind of experiment: qHTS assay to identify small molecule agonists of the RXR signaling pathway (AID 1159527; calls by dose curve; note: nearly all actives have a fitted effect of over 35% in size). A digest of the protocol: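 Reporter activation is measured as beta-lactamase activity via FRET substrate cleavage (emission 460/530 nm) in HEK 293T cells expressing an RXR-alpha-driven bla construct, following 16 hr compound exposure at 37 C.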

Experiment [14] is described as follows: qHTS assay to identify small molecule agonists of the NFkB signaling pathway - cell viability counter screen (AID 1159515; calls by dose curve; note: series mostly up to about 61 µM; nearly all actives have a fitted effect of over 55% in size). An outline of the steps:
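Using the same wells as the NFkB reporter read, ME-180 NFkB-bla cells given compounds for 5 hr were assessed for viability via CellTiter-Glo, with luminescence taken after a 30 min room-temperature incubation.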

Experiment [15] can be described thus: qHTS assay to identify small molecule antagonists of the estrogen related receptor (ERR) signaling pathway - cell viability counter screen (AID 1224818).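 Note: series mostly up to about 46 µM; viability measured after 17.5 h of compound exposure.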 A digest of the protocol:
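After a 6 h pre-incubation, ERR cells were dosed by pin tool with compounds, positive/negative controls or DMSO alone. Following 17.5 h at 37 C and 30 min with CellTiter-Fluor, fluorescence was recorded.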

A short description of experiment [16]: qHTS assay to identify small molecule antagonists of the estrogen related receptor (ERR) signaling pathway (AID 1224819). A digest of the protocol: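 Luminescence readout (One-Glo, 30 min, RT) of ERR cell line after 18 h compound exposure at 37 C; cells seeded 2,000/well, pre-incubated 6 h, compounds pinned from DMSO stocks.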
Experiment [17] can be described thus: qHTS assay to identify small molecule agonists of the estrogen related receptor (ERR) signaling pathway (AID 1224820). An outline of the steps:
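ERR reporter cells (NTP line) plated 2,000/well, incubated 6 h at 37 C/5% CO2, then pinned with compounds in DMSO and held 18 h at 37 C. One-Glo added; luminescence read after 30 min at room temperature.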

A short description of experiment [18]: qHTS assay to identify small molecule agonists of the estrogen related receptor signaling pathway with the pleiotropic PPARgamma coactivator (PGC) (AID 1224823). A digest of the protocol: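 PGC/ERR reporter cells were seeded, rested 6 h at 37 C/5% CO2, then exposed to compounds in DMSO by pin transfer for 18 h at 37 C. Luciferase activity was read as luminescence after One-Glo reagent and 30 min at room temperature.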

Several values for one entry are separate records, joined by “and”; a condition that tells them apart may be missing. Equal values may be shown once. Results filed as inconclusive are left out. More than one record can exist for a structure, and the calls need not agree. Activity calls are given as the source filed them. Unless noted, calls come from the whole dose curve; as a rule, active = well fitted curve in the direction sought with a large enough effect in the repeat runs; inconclusive = weak or mixed curves; inactive = no such curve, though single readings can be large; an effect the other way counts as inactive or inconclusive.

Sequence of Retinoic acid receptor RXR-alpha (Homo sapiens) (P19793 whole entry, looked up): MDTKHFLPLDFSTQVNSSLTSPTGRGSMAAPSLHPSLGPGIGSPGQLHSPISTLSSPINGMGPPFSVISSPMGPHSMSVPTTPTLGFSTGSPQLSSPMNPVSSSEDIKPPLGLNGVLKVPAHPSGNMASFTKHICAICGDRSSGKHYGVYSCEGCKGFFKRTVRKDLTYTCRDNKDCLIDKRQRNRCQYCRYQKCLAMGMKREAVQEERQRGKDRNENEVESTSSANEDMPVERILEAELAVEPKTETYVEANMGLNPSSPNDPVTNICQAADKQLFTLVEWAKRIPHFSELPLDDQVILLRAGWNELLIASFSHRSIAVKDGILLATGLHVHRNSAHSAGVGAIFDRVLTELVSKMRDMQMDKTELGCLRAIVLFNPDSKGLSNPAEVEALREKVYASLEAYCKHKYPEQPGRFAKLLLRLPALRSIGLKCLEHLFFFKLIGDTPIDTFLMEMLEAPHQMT

For the compound `O=c1cc(-c2ccc(O)cc2)oc2cc(O)cc(O)c12`, the Potency entry in [1], in experiment [2], in experiment [4], in [5], in [6] and in experiment [7] was “inactive” each time. Besides, the call in [3] was inactive. Besides, in experiment [8], the Potency was 1.56 µM (active).

With `CCCCC(CC)COP(=O)(O)OCC(CC)CCCC` (stereo not given), the Potency is 55 µM (active) in experiment [1]; 55 µM (active) and 49 µM (active) in experiment [4]; 54.6 µM (active) and 48.6 µM (active) in experiment [9]; “inactive and 48.6 µM (active)” in [7]. The Potency result in [2], in [5], in experiment [10], in experiment [6], in experiment [11] and in experiment [8] was “inactive” each time. The compound was classed as inactive in experiment [3].

As to `N#CC1(c2ccc(F)cc2)CCC(=O)CC1`, the Potency result in [1], in experiment [2], in experiment [4], in experiment [5], in experiment [9] and in experiment [12] was “inactive” each time. Further, the Potency entry in experiment [13], in [6], in [11], in [7] and in [8] was “inactive” in each case. Besides, in experiment [3], the compound was classed as inactive.

With `C[C@H]1[C@H]2CC[C@H]3[C@@H]4CC=C5C[C@@H](N(C)C)CC[C@]5(C)[C@H]4CC[C@]23CN1C`, the Potency result in [1], in [2], in [4], in experiment [5], in [9] and in experiment [10] was “inactive” throughout. The Potency entry in experiment [12], in experiment [13], in experiment [6], in experiment [11], in experiment [7] and in experiment [8] was “inactive” throughout. For the same compound, in experiment [3], the compound was called inactive.

As to `CCN(C(=O)N(CC)c1ccccc1)c1ccccc1`, the Potency entry in [1], in [2], in experiment [5], in [9], in experiment [10] and in experiment [12] was “inactive” each time. The Potency result in experiment [13], in experiment [6], in [11], in [7] and in experiment [8] was “inactive” in each case. Further, in experiment [3], the compound was classed as inactive.

In the case of `C/C=C(\C)C(=O)OCc1ccccc1`, the Potency entry in [2], in [5], in [9], in experiment [10], in [12] and in [13] was “inactive” in each case. For the same compound, the Potency result in experiment [6], in experiment [11] and in [7] was “inactive” in each case. Further, the call in [3] was inactive.

For `CCCCCCCC(=O)[O-].CCCCCCCC(=O)[O-].[Zn+2]`, the Potency result in experiment [1], in experiment [2], in [4], in [5], in [9] and in experiment [10] was “inactive” in each case. Besides, the Potency entry in experiment [12], in [13], in experiment [6] and in [11] was “inactive” throughout. Moreover, in experiment [3], the compound was classed as inactive.

Regarding `CC[C@H](c1ccc(O)cc1)[C@@H](CC)c1ccc(O)cc1`, the Potency result in experiment [1], in [4], in experiment [5], in experiment [12] and in experiment [11] was “inactive” in each case. The outcome in [3] was inactive. For the same compound, the Potency in experiment [9] is 54.5 µM (active) and inactive; in [10], 54.9 µM (active) and inactive; in experiment [6] it was 49 µM (active).

In the case of `S=c1[nH]c2ccccc2s1`, the Potency result in experiment [14], in [10], in experiment [6], in experiment [11], in experiment [7] and in [15] was “inactive” throughout. The Potency entry in experiment [16] is “inactive”. In experiment [8], the Potency was 8.63 µM (active). In addition, the outcome in experiment [17] and in experiment [18] was inactive.

Regarding `Cc1cc(N)c(S(=O)(=O)O)cc1Cl`, the Potency entry in experiment [1], in experiment [2], in [5], in experiment [9], in experiment [10] and in [12] was “inactive” each time. Besides, the Potency result in experiment [13], in experiment [6], in [11], in experiment [7] and in [8] was “inactive” throughout. The result in [3] was inactive.

Turning to `O=C(Nc1cccc(Cl)c1)OCC#CCCl`, the Potency was 43.6 µM (active) in experiment [1] and 54.9 µM (active) in experiment [2]. For the same compound, the Potency result in [14], in [10] and in experiment [11] was “inactive” throughout.

On to `CCCCCCCCCCC=O`, for which the Potency entry in experiment [1], in experiment [2], in experiment [5], in [9], in [10] and in [12] was “inactive” in each case. The Potency entry in experiment [13], in [6], in [11], in experiment [7] and in [8] was “inactive” throughout. The compound was called inactive in experiment [3].

With `CCC(C)(C)C1CCCCC1OC(C)=O` (stereo not given), the Potency in experiment [1] was 38.9 µM (active). Besides, the Potency result in experiment [2], in [4], in [5], in experiment [9], in experiment [10] and in experiment [12] was “inactive” throughout. Moreover, the Potency result in [13], in experiment [6], in [11] and in experiment [7] was “inactive” each time. For the same compound, the compound was classed as inactive in experiment [3].

Consider `Cc1ccc(O)c(C(C)(C)C)c1`, for which the Potency in experiment [1] was 19.5 µM (active); in experiment [2], 21.8 µM (active). Moreover, in experiment [3], the compound was called inactive. Also, the Potency result in experiment [4], in experiment [5], in experiment [9], in [13] and in experiment [11] was “inactive” in each case.
